Data taken from PubChem BioAssay (NCI).
The panel holds about 83,000 compounds, 20% with a hit somewhere; the sample as a whole holds those more often.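 Activity criterion: percent growth below 10, measured after cells in 96-well plates were exposed to a single compound concentration for 48 hours.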 Unmarked numbers belong to inactive results. Calls of active or inactive are those of the source.

These molecules were tested on A549/ATCC NSCLC (assay: NCI-60 one-dose screen, 48 h (100 = growth as untreated, 0 = no growth, -100 = all killed)). Conditions: 10 µM unless noted.

SMILES	growth [%]
O=S(=O)(NCCNc1nccc(-c2c(-c3ccc(F)c(O)c3)nc3occn23)n1)c1ccc(Cl)cc1	77.9
Nc1ncnc2c1N=C(c1ccc(Br)cc1)CC(c1cccc(Nc3ccnc4cc(C(F)(F)F)ccc34)c1)N2 (centres undefined)	55.2
Nc1ncc(-c2ccc3ncnc(Nc4cccc(Cl)c4)c3c2)cn1	35.1
O=C(Nc1ccccc1)Nc1ncnc2c1ncn2-c1ccc(Cl)cc1	83.7

These molecules were tested on 786-0 renal in the same assay as above. Conditions: 10 µM unless noted.

SMILES	growth
C[PH+](c1nc2ccccc2nc1[PH+](C)C(C)(C)C)C(C)(C)C.C[PH+](c1nc2ccccc2nc1[PH+](C)C(C)(C)C)C(C)(C)C.[Au+].[Cl-] (centres undefined)	-96.6% (active)
CN(C)CCNC(=O)c1cc2c3cc(Cl)ccc3[nH]c2c2ncccc12	11.4%
CNC(=O)c1ccccc1Oc1nc(Nc2cc(OC)c(OC)c(OC)c2)ncc1Br	48.9%
O=C(c1ccccc1)c1ccc(C2CCCCC2)cc1	90.1%
CCCCCCCC[C@@H]1N[C@@H](C(=O)OC)Cc2c1[nH]c1ccccc21	96.2%
Cc1cc(N2CCCCC2)cc(C)c1-c1csc(NC(=O)c2ccncc2)n1	77.5%
Cc1nc2sc(C(=O)Nc3ccc(Br)cc3)c(N)c2cc1C(O)c1ccccc1 (centres undefined)	81%
CCN(CC)CC(O)COc1c(Br)c(Br)c(Br)c2c1OC(C)(C)C2 (centres undefined)	51.3%
Cc1cccc(CNc2c3ccccc3nc3ccccc23)c1	24.2%
Fc1cc2c(cc1Cl)N(c1ncnc3ccc(-c4ccc5n[nH]nc5c4)cc13)CC2	78.6%
